Test [1] is described as follows: Nuclear factor erythroid 2-related factor 2/antioxidant responsive element (Nrf2/ARE) small molecule agonists: qHTS cell viability counter screen in human keratinocytes (AID 1919968; active = well fitted curve in the direction sought with a large enough effect in the repeat runs; an effect the other way counts as inactive or inconclusive; note: nearly all actives have a fitted effect of over 55% in size). A digest of the protocol:
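Cytotoxicity was multiplexed with the Nrf2/ARE luciferase assay in the same wells. Stably transfected HaCaT keratinocytes were treated with test compounds for 23 h at 37 C. Cell viability was then measured by CellTiter-Fluor fluorescence.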

A short description of test [2]: Nuclear factor erythroid 2-related factor 2/antioxidant responsive element (Nrf2/ARE) small molecule agonists: luciferase reporter gene qHTS assay in human keratinocytes (AID 1919969). Note: nearly all actives have a fitted effect of over 35% in size. Note: potency is the fitted concentration of half-maximal effect.
The target of test [3] is Gonadotropin-releasing hormone receptor (Homo sapiens) (UniProt P30968). Kind of test: Human gonadotropin-releasing hormone receptor (GnRHR) small molecule agonists, calcium flux assay in GnRHR-HEK293 cells (AID 1920063). Note: nearly all actives have a fitted effect of over 35% in size. A digest of the protocol: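 Agonist activity was measured as intracellular calcium flux in HEK293 cells engineered to stably express human GnRHR. After dye loading for 1 hour at 37 C, compounds in DMSO were added and fluorescence was followed for 3 minutes.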
Gonadotropin-releasing hormone receptor (Homo sapiens), sequence (P30968 whole entry, looked up): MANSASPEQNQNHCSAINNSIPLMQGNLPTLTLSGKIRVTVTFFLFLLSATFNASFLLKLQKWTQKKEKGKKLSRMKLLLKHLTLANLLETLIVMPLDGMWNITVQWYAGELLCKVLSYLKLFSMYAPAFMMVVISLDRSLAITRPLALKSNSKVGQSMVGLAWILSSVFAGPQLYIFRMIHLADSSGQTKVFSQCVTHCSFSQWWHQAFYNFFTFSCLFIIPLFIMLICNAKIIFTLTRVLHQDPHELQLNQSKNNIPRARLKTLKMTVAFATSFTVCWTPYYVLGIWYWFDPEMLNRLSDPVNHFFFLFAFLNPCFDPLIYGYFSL
(In general: Calcium assays in cells follow changes in intracellular calcium, usually with a dye or a luminescent sensor.)

In test [4] the target is KiSS-1 receptor (Homo sapiens) (UniProt Q969F8). The test can be described thus: Human kisspeptin (KISS1R) small molecule agonists, calcium flux assay in KISS1R-HEK293 cells (AID 1920064; active = well fitted curve in the direction sought with a large enough effect in the repeat runs; an effect the other way counts as inactive or inconclusive). In outline: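 Agonist activity is monitored as intracellular calcium rise in engineered HEK293 cells carrying human KISS1R. Cells are dye-loaded for 1 h at 37 C before compound addition, and fluorescence is recorded for 3 min.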
KiSS-1 receptor (Homo sapiens), sequence (Q969F8 whole entry, looked up): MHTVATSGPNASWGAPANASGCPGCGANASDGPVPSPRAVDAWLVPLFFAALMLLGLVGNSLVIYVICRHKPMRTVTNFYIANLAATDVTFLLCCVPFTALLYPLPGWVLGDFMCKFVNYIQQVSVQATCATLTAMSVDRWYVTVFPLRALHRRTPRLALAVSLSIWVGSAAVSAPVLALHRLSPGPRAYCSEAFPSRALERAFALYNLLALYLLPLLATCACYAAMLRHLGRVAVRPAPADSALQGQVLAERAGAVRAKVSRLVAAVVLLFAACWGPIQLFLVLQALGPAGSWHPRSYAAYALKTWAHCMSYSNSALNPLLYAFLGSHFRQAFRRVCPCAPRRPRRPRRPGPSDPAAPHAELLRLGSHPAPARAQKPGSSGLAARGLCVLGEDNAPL

A short description of test [5]: G protein-coupled receptor (GPCR) small molecule agonists, calcium flux assay: HEK293 wild type cell line counter screen (AID 1920065). A digest of the protocol: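 Seed cells, incubate 18 h (37 C, 5% CO2); add calcium dye, 1 h at 37 C; pin-transfer compounds, ATP control or DMSO; read fluorescence 480/540 nm each second for 3 min.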
A short description of test [6]: p53 small molecule agonists, cell-based qHTS assay with human liver microsomes (AID 1963577).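 Note: p53 response element beta-lactamase reporter cells with liver microsomes plus NADPH.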 A digest of the protocol: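 Reporter activation was measured by LiveBLAzer fluorescence intensity in p53RE-bla cells, which had been exposed to compounds for 16 h at 37 C alongside 0.5 mg/mL human liver microsomes and 0.5 mg/mL NADPH (final concentrations).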
A general note: In qHTS, concentration-response curves come from the screen itself.

Test [7] is described as follows: p53 small molecule agonists, cell-based qHTS assay with rat liver microsomes (AID 1963578). A digest of the protocol: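 Compound in DMSO added to p53RE-bla cells 5 h post-plating; rat microsomes/NADPH 0.5 mg/mL final; 16 h, 37 C; LiveBLAzer 2 h RT.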
Test [8] is described as follows: p53 small molecule agonists, cell-based qHTS assay with human liver microsomes: qHTS cell viability counter screen (AID 1963579). Note: nearly all actives have a fitted effect of over 45% in size. A digest of the protocol:
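HLM-supplemented (0.5 mg/mL final) and NADPH-supplemented (0.5 mg/mL final) p53RE-bla cultures, 4,000 cells per well, were dosed with compounds in DMSO for 16 h at 37 C; luminescent ATP detection (CellTiter-Glo, 30 min, room temperature) quantified surviving cells.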

Test [9] is described as follows: p53 small molecule agonists, cell-based qHTS assay with rat liver microsomes: qHTS cell viability counter screen (AID 1963580). Note: nearly all actives have a fitted effect of over 45% in size. In outline:
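Rat liver microsome (0.5 mg/mL final) and NADPH (0.5 mg/mL final) co-incubation with compounds for 16 h at 37 C on HCT-116 p53RE-bla cells; cytotoxicity taken from intracellular ATP luminescence.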

Test [10] is described as follows: p53 small molecule agonists, cell-based qHTS assay: qHTS cell viability counter screen (AID 1963581). Note: nearly all actives have a fitted effect of over 45% in size. In outline:
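Viability was counter-screened in parallel with the p53 agonist reporter by measuring intracellular ATP luminescence in the same HCT-116 p53RE-bla wells after 16 h compound treatment at 37 C.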

For test [11], the target named is 5-hydroxytryptamine receptor 2A (Homo sapiens) (UniProt P28223). Kind of test: 5-hydroxytryptamine receptor 2A (HTR2A) small molecule agonists, cell-based qHTS assay (AID 1963587). Note: nearly all actives have a fitted effect of over 30% in size. A digest of the protocol:
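Kinetic calcium-flux fluorescence (2 min, 1 sec intervals) after compound addition in agonist mode. HTR2A-CHO cells were cultured 18 h, then dye-loaded 1 h at 37 C.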

Test [12] has as its target Muscarinic acetylcholine receptor M1 (Homo sapiens) (UniProt P11229). Kind of test: Cholinergic receptor muscarinic 1 (CHRM1) small molecule antagonists, cell-based qHTS assay (AID 1963588). Note: nearly all actives have a fitted effect of over 40% in size. A digest of the protocol: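 Compounds were tested at 15 concentrations in three independent runs. Dye-loaded CHRM1-CHO cells were exposed 5 min at room temperature before stimulation by acetylcholine added at 50nM. Intracellular calcium was read kinetically on FDSS for 3 min.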

The target is the same in test [13]. The test can be described thus: Cholinergic receptor muscarinic 1 (CHRM1) small molecule agonists, cell-based qHTS assay (AID 1963589). Note: nearly all actives have a fitted effect of over 35% in size. A digest of the protocol: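 Cells were plated and incubated 18 h at 37 C/5% CO2, loaded with calcium dye for 1 h at 37 C, then treated with compounds in DMSO. Fluorescence was recorded kinetically at 1 sec intervals.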
A short description of test [14]: cAMP Responsive Elements (CRE) small molecule agonists, cell-based qHTS assay (AID 1963590). In outline:
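Cells carrying a CRE-driven beta-lactamase reporter (HEK 293T) are seeded, incubated overnight (18 h), and treated with test compounds for 3 h at 37 C; reporter activity is then detected with a FRET substrate after 2 h at room temperature.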

Test [15] is described as follows: cAMP Responsive Elements (CRE) small molecule antagonists, cell-based qHTS assay (AID 1963591; active = well fitted inhibition curve with a large enough effect in the signal ratio in the repeat runs, not every such curve was filed as active; the % refers to the signal ratio). A digest of the protocol: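 Cells (CRE-bla HEK 293T, DMEM with 10% dialyzed FBS and 25 mM HEPES) are seeded and incubated 18 h. Compounds are added with NKH477 agonist at 0.25 uM final for 3 h, then FRET substrate for 2 h.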
The target in test [16] is Beta-2 adrenergic receptor (Homo sapiens) (UniProt P07550). The test can be described thus: Adrenergic beta2 receptor (ADRB2) small molecule antagonists, cell-based qHTS assay (AID 1963592). Note: series mostly up to about 92 µM; nearly all actives have a fitted effect of over 50% in size. A digest of the protocol:
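Assay format: CHO-ADRB2 cells, 18-20hr seeding at 37C/5% CO2, then compound plus 1nM isoproterenol agonist mix for 0.5hr RT. Homogeneous time-resolved fluorescence cAMP detection after 1hr, expressed as 665/615 nm ratio.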

Test [17] concerns the target D(2) dopamine receptor (Homo sapiens) (UniProt P14416). The test can be described thus: Dopamine D2 receptor (DRD2) small molecule agonists, cell-based qHTS assay (AID 1963594). Note: nearly all actives have a fitted effect of over 35% in size. In outline:
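cAMP accumulation in DRD2-HEK293 cells measured by HTRF after 1 h detection; compounds added 10 min before NKH477 (200nM […]) forskolin-analogue stimulation, 30 min at room temperature, with Ro20-1724 present at 0.1 mM final.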

For test [18] the target is unchanged. The test can be described thus: Dopamine D2 receptor (DRD2) small molecule antagonists, cell-based qHTS assay (AID 1963595; active = well fitted inhibition curve with a large enough effect in the signal ratio in the repeat runs, with a control signal flat; the % refers to the signal ratio). In outline:
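In this cell-based antagonist screen, compounds act for 10 min at room temperature before a 30 min challenge with 12 nM quinpirole and 200 nM NKH477. cAMP is quantified by HTRF competition in DRD2-HEK293 cells containing 0.1 mM Ro20-1724.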

Test [19] in a line: p53 small molecule agonists, cell-based qHTS assay (AID 1963582; active = well fitted activation curve with a large enough effect in the signal ratio in the repeat runs, not every such curve was filed as active; the % refers to the signal ratio). In outline: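 Cells carrying a p53-responsive bla reporter are treated with test compounds for 16 h at 37 C; beta-lactamase activity is then detected with LiveBLAzer B/G FRET substrate after 2 h at room temperature.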
The target of test [20] is Beta-2 adrenergic receptor (Homo sapiens) (UniProt P07550). The test can be described thus: Adrenergic beta2 receptor (ADRB2) small molecule agonists, cell-based qHTS assay (AID 1963593).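 Note: CHO cells stably overexpressing human ADRB2.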 A digest of the protocol: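 CHO cells stably over-expressing ADRB2 were plated overnight at 37C, then dosed with compounds plus a stimulation mix containing 100uM IBMX and 25uM Ro-20-1724 for 0.5hr at room temperature. cAMP was measured by HTRF competition, 1hr.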
Beta-2 adrenergic receptor (Homo sapiens), sequence (P07550 whole entry, looked up): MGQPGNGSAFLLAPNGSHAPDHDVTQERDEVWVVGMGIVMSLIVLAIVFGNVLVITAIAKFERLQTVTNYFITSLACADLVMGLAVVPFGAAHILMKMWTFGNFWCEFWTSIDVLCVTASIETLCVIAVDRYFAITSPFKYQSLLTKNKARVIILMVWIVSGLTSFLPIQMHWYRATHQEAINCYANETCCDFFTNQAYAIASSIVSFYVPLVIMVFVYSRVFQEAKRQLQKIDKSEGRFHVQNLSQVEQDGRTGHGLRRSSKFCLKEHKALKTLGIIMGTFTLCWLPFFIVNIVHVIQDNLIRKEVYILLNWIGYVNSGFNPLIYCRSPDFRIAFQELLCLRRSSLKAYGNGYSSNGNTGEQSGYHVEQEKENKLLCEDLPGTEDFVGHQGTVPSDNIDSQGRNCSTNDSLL

Unmarked numbers belong to inactive results. Results filed as inconclusive are left out. Activity calls are given as the source filed them. Unless noted, calls come from the whole dose curve.

Muscarinic acetylcholine receptor M1 (Homo sapiens), sequence (P11229 whole entry, looked up): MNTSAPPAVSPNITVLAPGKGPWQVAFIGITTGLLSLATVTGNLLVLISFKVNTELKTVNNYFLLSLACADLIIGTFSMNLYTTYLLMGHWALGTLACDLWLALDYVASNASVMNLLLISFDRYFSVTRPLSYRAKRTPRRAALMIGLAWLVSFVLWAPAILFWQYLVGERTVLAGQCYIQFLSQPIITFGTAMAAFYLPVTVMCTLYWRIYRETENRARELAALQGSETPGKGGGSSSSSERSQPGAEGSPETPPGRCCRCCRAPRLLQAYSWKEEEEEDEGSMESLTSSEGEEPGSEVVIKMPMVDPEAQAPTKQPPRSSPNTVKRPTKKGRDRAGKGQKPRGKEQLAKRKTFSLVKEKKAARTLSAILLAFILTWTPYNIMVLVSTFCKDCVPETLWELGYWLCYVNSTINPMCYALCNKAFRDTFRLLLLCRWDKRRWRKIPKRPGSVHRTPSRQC
5-hydroxytryptamine receptor 2A (Homo sapiens), sequence (P28223 whole entry, looked up): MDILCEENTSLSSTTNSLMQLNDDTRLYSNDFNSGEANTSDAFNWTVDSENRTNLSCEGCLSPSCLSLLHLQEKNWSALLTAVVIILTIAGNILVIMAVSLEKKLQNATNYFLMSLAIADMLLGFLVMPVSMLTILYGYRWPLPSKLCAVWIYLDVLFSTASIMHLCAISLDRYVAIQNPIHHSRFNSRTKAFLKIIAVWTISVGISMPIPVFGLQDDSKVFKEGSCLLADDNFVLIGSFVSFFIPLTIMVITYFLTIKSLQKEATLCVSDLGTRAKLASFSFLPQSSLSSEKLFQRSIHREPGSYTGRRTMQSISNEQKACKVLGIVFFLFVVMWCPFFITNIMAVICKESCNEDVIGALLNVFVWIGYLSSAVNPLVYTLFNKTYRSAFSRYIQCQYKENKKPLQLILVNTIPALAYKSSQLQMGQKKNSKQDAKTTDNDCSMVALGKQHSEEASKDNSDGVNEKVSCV
D(2) dopamine receptor (Homo sapiens), sequence (P14416 whole entry, looked up): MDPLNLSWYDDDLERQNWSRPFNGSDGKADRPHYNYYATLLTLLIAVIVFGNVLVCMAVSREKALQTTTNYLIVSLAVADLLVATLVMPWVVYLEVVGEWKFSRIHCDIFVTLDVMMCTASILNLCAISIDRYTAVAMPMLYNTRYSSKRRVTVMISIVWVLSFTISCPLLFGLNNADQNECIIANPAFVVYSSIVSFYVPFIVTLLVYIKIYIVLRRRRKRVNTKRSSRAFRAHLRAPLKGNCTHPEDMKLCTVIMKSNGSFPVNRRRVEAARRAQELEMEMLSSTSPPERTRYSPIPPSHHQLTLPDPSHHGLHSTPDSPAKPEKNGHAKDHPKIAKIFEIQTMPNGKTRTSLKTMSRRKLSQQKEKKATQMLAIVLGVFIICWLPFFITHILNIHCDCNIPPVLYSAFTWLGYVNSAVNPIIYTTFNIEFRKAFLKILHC

Regarding `CN(C)CCn1nnnc1SCC1=C(C(=O)O)N2C(=O)[C@@H](NC(=O)Cc3csc(N)n3)[C@H]2SC1`, the Potency entry in test [1], in test [2], in test [3], in test [6], in test [7] and in [8] was “inactive” in each case. For the same compound, the Potency entry in test [9], in test [10], in [11], in test [12], in test [13] and in test [14] was “inactive” in each case. In addition, the Potency entry in test [15], in test [16], in [17] and in test [18] was “inactive” in each case. For the same compound, the result in test [4] and in test [5] was inactive.

Turning to `Cc1cccc(C)c1OCC(C)N` (stereo unspecified), the Potency result in test [1], in test [2], in test [3], in test [6], in test [7] and in test [8] was “inactive” throughout. Also, the Potency result in [9], in [10], in test [19], in test [20] and in test [18] was “inactive” each time. The outcome in test [4] and in test [5] was inactive.

Regarding `Cc1ccccc1N1C(=O)c2cc(S(N)(=O)=O)c(Cl)cc2NC1C` (stereo unspecified), the Potency entry in test [1], in test [2], in test [3], in [6], in [7] and in test [8] was “inactive” each time. Besides, the Potency result in test [9], in [10], in [19], in test [16] and in test [18] was “inactive” each time. Further, the outcome in [4] and in [5] was inactive.

For `O=C(O)Cc1ccc(-c2ccccc2)cc1`, the Potency result in [1], in test [2], in [3], in test [6], in test [7] and in test [8] was “inactive” in each case. For the same compound, the Potency entry in [9], in test [10], in [19], in test [16], in [17] and in test [18] was “inactive” each time. Further, the outcome in test [4] and in [5] was inactive.

Take `CCCCCCCCSCc1cc(C)c(O)c(CSCCCCCCCC)c1`: the Potency entry in test [1], in test [3], in [6], in test [7], in test [8] and in [9] was “inactive” each time. The Potency entry in test [10], in test [11], in test [12], in test [13], in test [15] and in test [16] was “inactive” throughout. For the same compound, the Potency result in [20], in [17] and in test [18] was “inactive” throughout. In addition, the Potency in test [2] was 61.1 µM (active). Further, the outcome in test [4] and in test [5] was inactive.

`OC(CCN1CCCC1)(c1ccccc1)C1CCCCC1` (stereo unspecified): the Potency result in test [1], in test [2], in [3], in [6], in test [7] and in test [8] was “inactive” in each case. For the same compound, the Potency result in test [9], in test [10], in test [11], in [12], in test [13] and in [14] was “inactive” in each case. In addition, the Potency entry in test [16], in [17] and in test [18] was “inactive” in each case. The result in [4] and in test [5] was inactive.

For the compound `CCOC(=N)CC(=O)OCC`, the Potency result in test [1], in [2], in test [3], in test [6], in [7] and in [8] was “inactive” in each case. Moreover, the Potency result in test [9], in test [10], in [11], in [12], in test [13] and in test [14] was “inactive” throughout. The Potency entry in test [15], in test [16], in test [17] and in [18] was “inactive” in each case. In addition, the outcome in test [4] and in test [5] was inactive.

The values are drawn from PubChem BioAssay (Tox21).
